By inhibition is commonly meant the change of the read-out against control, counted positive when it falls.

Consider 95 compounds from PubChem BioAssay AID1259343 (VanderVen Lab, College of Veterinary Medicine, Cornell …, 2017).

Among all 6,200 compounds or so, about 2,900 (47%) were called active. So high a share suggests a set chosen from earlier hits. The list shows a part of the results. Unmarked numbers belong to inactive results. No stated cut-off is given here; in the data, active means inhibition above about 50%; inactive means the rest.

The experiment is described as follows: Mycobacterium tuberculosis growth inhibition, primary screen (AID 1259343). The note with it: inhibition: at 10 µM, hits give high values; outcome: 10 uM.
Regarding `CN(C(=O)CSc1nc2sc3c(c2c(=O)[nH]1)CCCC3)C1CCCCC1`, the inhibition is 93.2% (active).
The same measure for `O=C1CC(c2ccccc2)CC(=O)C1S(=O)c1ccc(Cl)cc1` (stereo not given): 58.1% (active).
The same measure for `Cc1cc(C)cc(OCCN(C)C(=O)Nc2ccc(F)cc2)c1`: 30.4%.
The same measure for `COc1cc(Cc2cnc(N)nc2N)cc(OC)c1OC`: 98.3% (active); for `O=c1c(-c2ccccc2)c1-c1ccccc1`: 86.5% (active); for `COc1cccc(Nc2nc(C(N)Cc3ccc(F)cc3)cs2)n1` (stereo not given): 86.6% (active).
Consider `O=C1NC(=O)N(C2CCCCC2)C(=O)C1=CC=Cc1ccco1`, for which the inhibition was 19.5%.
The same measure for `O=c1c(C2OCC3(CO2)CC2C=CC3C2)coc2ccccc12` (stereo not given): 35.6%; for `O=C(NCCC12CC3CC(CC(C3)C1)C2)C12CC3CC(CC(C3)C1)C2`: -25.6%; for `FC(F)(F)c1cc(-c2ccco2)nc(NCC2CCCO2)n1` (stereo not given): 28.3%.
As to `COc1cc(/C=C/C(=O)Nc2cc(C)nn2-c2nc(C)c(C)c(=O)[nH]2)cc(OC)c1OC`, the inhibition was 99.5% (active).
The same measure for `Nc1nccnc1C(=O)NCCSCc1ccsc1`: -5.01%; for `Cc1ccc(CC2CC(=O)N(C3CCCCC3)C2=O)cc1` (stereo not given): 36.3%; for `Oc1cccc2ccc(C=Cc3cccc(Br)c3)nc12`: 90.5% (active).
The same measure for `Cc1cnc(C(=O)NC(C)c2ccccc2OC(C)C)cn1` (stereo not given): -5.8%.
The same measure for `CCOc1cc(Cl)ccc1NC(=O)Nc1cccnc1`: 32%; for `CCCCN(C)S(=O)(=O)c1ccc(NC(=O)c2ccc(OC)nc2)cc1`: 88% (active).
Take `Clc1ccc(-c2noc(CN3CCCN(c4ncccn4)CC3)n2)cc1`: the inhibition was 77.6% (active).
The same measure for `Cn1ccnc1-c1nccn1Cc1ccc(CN2CCCC2)cc1`: -4.25%.
For the compound `CC1CC(OCC(O)CN2CCC(CN3C(=O)c4cccc5cccc(c45)C3=O)CC2)CC(C)(C)C1` (stereo not given), the inhibition was 90.1% (active).
The same measure for `Cc1ccc(F)cc1Oc1ccc2c(C3CC3)noc2n1`: 46.9%; for `O=S(=O)(/C=C/c1ccccc1)Nc1ccc(Cl)cc1F`: 81.5% (active); for `COc1cccc(-c2cc(N)c(=O)n(Cc3ccc(C(F)(F)F)cc3)n2)c1`: 22.8%.
The same measure for `c1ccc(-c2nc(SCC3CCOCO3)oc2-c2ccccc2)cc1` (stereo not given): -19.9%.
The same measure for `N#Cc1ccc(C=Nn2c(-c3ccc(F)cc3)csc2=Nc2cccnc2)cc1`: 97.7% (active); for `CN(Cc1nc2scc(-c3ccco3)c2c(=O)[nH]1)C1CCCCC1`: -6.13%; for `CSc1nc2cc(NC(=S)NC(=O)c3ccccc3)ccc2s1`: 91.3% (active).
In the case of `C/C(=C\c1ccco1)CN1CCN(c2nc3cc(C)ccc3o2)CC1`, the inhibition was 94.4% (active).
The same measure for `O=C1NC(=S)SC1=Cc1ccccc1OC(F)F`: 81.1% (active); for `CS(=O)c1ccccc1C(=O)OCc1c(Cl)cccc1Cl` (stereo not given): 30.8%.
On to `OC1(c2ccccc2)CC(=NC2=NN(c3ccccc3)CC2)C=C1c1ccccc1` (stereo not given), for which the inhibition was 84% (active).
The same measure for `O=C(Nc1ccc(Cl)cc1)N1CCC1c1ccccc1F` (stereo not given): -6.67%.
The same measure for `Cc1ccc(CSc2nc(CC(=O)NC(C)C)cs2)cc1`: 69.6% (active); for `C=CCn1c(-c2cc3c(s2)CCC(CC)C3)n[nH]c1=S` (stereo not given): 3.05%; for `Cc1ccn2c(=O)nc(SCc3ccc(F)cc3)nc2c1`: 1.46%.
`Cn1c(SCC(N)=O)nc2scc(-c3ccc(F)cc3)c2c1=O`: the inhibition was 66.5% (active).
The same measure for `O=[N+]([O-])c1ccc(CON=Cc2ccc(OC(F)F)cc2)cc1`: 55.5% (active); for `O=C(NCc1ccccc1F)C(C1CCCC1)N1CCN(C(=O)c2ccc(C(F)(F)F)cc2)CC1` (stereo not given): -35.5%; for `CN(C)c1ccc(C=NNC2=Nc3cccc4cccc2c34)cc1`: 18.6%.
The same measure for `COc1ccc(C(=O)N2CCC(C(=O)Nc3cccc(-c4cccc(Cl)c4)c3)CC2)o1`: 70.5% (active); for `Nc1ccn2ncc([P+](c3ccccc3)(c3ccccc3)c3ccccc3)c2n1`: 24%; for `Nc1ccc(S(=O)(=O)Nc2ccc([N+](=O)[O-])cc2O)cc1`: 53.9% (active).
For the compound `CCc1sc(-c2nnc(-c3cccc(OC)c3)o2)cc1C`, the inhibition was 52.4% (active).
The same measure for `CN(C)C(=S)SSC(=S)N(C)C`: 102% (active); for `O=C(Nc1ccc(I)cc1)Nc1ccc(Cl)c(Cl)c1`: -0.68%; for `NC(N)=NCc1ccc(Cl)cc1Cl`: 74.4% (active).
The same measure for `CCC(O)c1ccc(OCCCC(C)(C)C#N)cc1` (stereo not given): 90.6% (active); for `O=c1[nH]c(=S)[nH]c2nc(-c3cccs3)cc(C(F)(F)F)c12`: 34.4%; for `Cc1ccc(-c2ccc(C3=CC(C)(C)OC3=O)cc2)cc1`: 43.7%.
The same measure for `Cc1[nH]nc(Nc2ccc(Cl)c(Cl)c2)c1[N+](=O)[O-]`: 70.3% (active); for `Cc1ccc2[nH]cc(-c3cccc(OCC(N)=O)c3)c2c1`: 72.6% (active); for `COc1ccc2c(=O)c3c(oc2c1)C(=O)N(c1nccs1)C3c1ccccc1` (stereo not given): 11.9%.
Take `CCC(C)(C)C1CCC(NC(=O)c2cccc(-n3cnnn3)c2)CC1` (stereo not given): the inhibition is 24.6%.
The same measure for `CCn1nnc2c(N3CCC(Cc4ccccc4)CC3)ncnc21`: 75.6% (active); for `COc1cc(NC(=O)C2(c3ccccc3)CC2)c(OC)cc1Cl`: 16.5%; for `O=S(=O)(Nc1ccc(Br)cc1)c1ccc(Cl)s1`: 95.3% (active).
The same measure for `Cc1ccc(F)c(OCC2CN(CC(C)O)CCO2)c1` (stereo not given): 102% (active); for `c1ccc(CNc2nc(-c3ccccc3)nc3ccccc23)cc1`: -8.46%; for `O=C1O/C(=C/Br)CCC1c1cccc2ccccc12` (stereo not given): 102% (active).
The same measure for `O=[N+]([O-])c1cc(S(=O)(=O)Oc2cccc(Cl)c2Cl)ccc1Cl`: -21.3%; for `COc1cc(/C=C/C(=O)O)ccc1O`: 37.7%; for `CCS(=O)(=O)c1ccc(NC(=O)Cc2ccc(Cl)c(Cl)c2)cc1`: 41.3%.
As to `CC(C)c1ccc(C=c2sc(=CC(=O)C(C)(C)C)[nH]c2=O)cc1`, the inhibition was 92.9% (active).
The same measure for `CCCOC(=O)c1ccc(NCN2C(=O)c3ccccc3C2=O)cc1`: 93.9% (active); for `CC1=CC(=NN=c2sc3ccccc3n2C)CC(C)(C)C1`: 95% (active); for `O=c1[nH]c(CN2CCCC2c2cccs2)nc2scc(-c3ccco3)c12` (stereo not given): 85% (active).
The same measure for `CCN(CC)c1ccc(-c2n[nH]c(=S)o2)cc1`: -4.83%.
The same measure for `Cc1occc1-c1nnc(SCc2nnc(-c3ccco3)o2)o1`: 92.5% (active); for `O=C(NN=Cc1c[nH]c2ccc(Br)cc12)C1CC1`: 13.7%; for `O=c1c2ccccc2nc(SCc2ccc([N+](=O)[O-])cc2)n1CC1CCCO1` (stereo not given): 26.6%.
For `CC1CCc2c(sc3nc[nH]c(=S)c23)C1` (stereo not given), the inhibition was 2.8%.
Consider `O=C(O)Cc1ccc([N+](=O)[O-])cc1Sc1ccc(Cl)cc1`, for which the inhibition is 54.2% (active).
The same measure for `CCCSc1nnc(SCC(=O)Nc2nc(C)cs2)s1`: 90.9% (active).
The same measure for `Cc1cccc(N2CCN(c3ccc4nnc(C5CC5)n4n3)CC2)c1C`: 85.7% (active); for `COc1cccc(OCCCOc2cccc(Cl)c2Cl)c1`: 61.9% (active); for `O=c1c(Sc2ccc(Cl)cc2)c(O)c2c(n1-c1ccccc1)CCCC2`: 40.5%.
With `O=C1COc2ccc(C3=NNC(=Nc4ccccc4Cl)SC3)cc2N1`, the inhibition was 11.7%.
On to `CC(C)CC(=O)NCC1CCN(c2ccc(Cl)cc2)C1` (stereo not given), for which the inhibition was 68.8% (active).
The same measure for `CC(Nc1nccc(C(F)(F)F)n1)c1ccc(C#N)cc1` (stereo not given): 22.5%; for `COc1ccc([C@@H](C)C(=O)c2ccc(O)cc2O)cc1`: 64.6% (active).
The same measure for `O=C(CCl)c1ccc(NC(=O)c2ccco2)cc1`: 44.1%; for `CCCCCCOc1ccc(C=C2SC(=O)NC2=O)cc1`: 84.7% (active).
The same measure for `CN(C)C(=O)N1CCN(c2cc(-c3ccccc3)c3ccccc3n2)CC1`: 30.6%; for `CCCCCNc1ncnc2sc3c(c12)CCCC3`: -24.3%; for `Cc1ccc(N2CCN(C(=O)C34CC5CC(CC(C5)C3)C4)CC2)cc1Cl`: 10.8%.
As for `O=C(CCl)Nc1cc([N+](=O)[O-])ccc1Cl`, the inhibition is 71.2% (active).
The same measure for `O=C1c2ccccc2C(=O)N1CCCCNc1ccc(F)cc1F`: 49.6%.
In the case of `Cc1ccccc1OCC1=NN2C(=N)/C(=C/c3ccc(Br)o3)C(=O)N=C2S1`, the inhibition is 51.2% (active).
With `CN(CCOc1ccccc1)C(=O)c1cc(COc2c(F)cccc2F)on1`, the inhibition was 84.2% (active).
The same measure for `O=C(NCc1ccc2c(c1)OCO2)c1cccs1`: 52.8% (active); for `Oc1ccc(Br)cc1-c1nc2cnccn2c1NC1CCCC1`: 37.9%; for `CCC1C=CCN1C(=O)c1cc(COc2ccc3sc(C)nc3c2)on1` (stereo not given): 94.8% (active).
The same measure for `O=C(O)c1c(NC(=O)C2CCCCC2)sc2c1CCC2`: 79.8% (active); for `c1cc2c(cc1-c1csc(NCC3CCC3)n1)OCCCO2`: 3.11%; for `O=C1N=C(c2ccccc2)OC1=CC=Cc1ccccc1`: -12.3%.
